This is a sample that favours compounds with a hit; in the whole collection about 4.7% have one here.
TRHR ag: activates the human TRH receptor. TRHR cells, calcium flux fluo-8, FDSS agonist mode. activation, % at 2 µM. 0.18% of 360,000 active. AID 493084; note: 0% is about no effect
Target sequence (P34981 whole entry, looked up): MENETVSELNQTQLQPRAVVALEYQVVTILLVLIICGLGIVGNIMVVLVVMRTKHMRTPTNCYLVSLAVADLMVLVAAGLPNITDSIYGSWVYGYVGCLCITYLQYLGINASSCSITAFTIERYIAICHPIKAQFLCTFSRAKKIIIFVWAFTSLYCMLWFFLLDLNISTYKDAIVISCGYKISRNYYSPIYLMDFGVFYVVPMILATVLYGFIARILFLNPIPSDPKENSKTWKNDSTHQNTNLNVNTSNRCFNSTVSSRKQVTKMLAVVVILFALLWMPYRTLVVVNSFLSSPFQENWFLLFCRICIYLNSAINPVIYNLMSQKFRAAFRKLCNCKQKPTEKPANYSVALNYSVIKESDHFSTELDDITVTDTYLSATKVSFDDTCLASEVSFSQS
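TRHR-expressing cells loaded with fluo-8 calcium dye; 23 nL library compound pin-transferred, kinetic FDSS fluorescence (Ex 480/Em 530) recorded about 180 s for agonist-induced calcium release, before a 10 nM TRH EC20 addition for potentiator mode.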
D1 antagonist: antagonists of human D1 dopamine receptor. HEK293 TREx D1 cells, calcium flux, dopamine EC80; stronger effect = lower value. activity change, negative = inhibition, % at 10 µM. 3.2% of 360,000 active. AID 504652; in the data active = activity change below about -30%; note: % is set by controls: 0 for no effect and ±100 for the full control effect
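After overnight tetracycline induction at 30 C, force-coupled D1 HEK293 cells took up a no-wash calcium dye at room temperature. Compounds were added and monitored 180 s, and the response to EC80 dopamine was then recorded.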
D1 agonist: activates the human D1 dopamine receptor. P21728. HEK293 T-REx D1 cells, calcium flux, agonist mode. activation, % at 2 µM. 1% of 360,000 active; note: 0% is about no effect
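Inducible HEK293 T-REx D1 cells, force-coupled to calcium signalling, were plated at 4000 cells/well with tetracycline and held overnight at 30 C. After no-wash calcium dye loading, compound-evoked calcium rise over 180 s flagged agonists.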
TRHR enhancer: allosteric enhancers of human TRH receptor; P34981; 0.66% of 360,000 active; AID 493056; TRHR cells, fluo-8 calcium fluorescence, EC20 TRH enhancement; enhancement, % at 2 µM; in the data active = enhancement above about 30%; note: 0% is about no effect
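TRHR-expressing cells loaded with fluo-8 calcium dye were read kinetically (ex 480/em 530) during compound addition, then stimulated with an EC20 of TRH (10 nM final). Enhancement of the Gq-mediated intracellular calcium response was scored.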
D1 PAM: potentiators of human D1 dopamine receptor. P21728. HEK293 TREx D1 cells, calcium flux, dopamine EC20 potentiation. potentiation, % at 10 µM. 0.036% of 360,000 active. AID 504651; in the data active = potentiation above about 30%; note: 0% is about no effect
Starred values were filed as active, the others as inactive; . = no result shown; ! = not confirmed by another sample. Cut-off read from the data, not from the text of the source, unless noted: active = activation above about 30%; inactive = the rest.

SMILES	TRHR ag	D1 antagonist	D1 agonist	TRHR enhancer	D1 PAM
Cc1cccc(NC(=O)C2CCCN(S(=O)(=O)c3c(C)noc3/C=C/N(C)C)C2)c1C (stereo unspecified)	0	1	-2	0	0
CCOc1ccc(-n2c(SCC(N)=O)nc3sc4c(c3c2=O)CCN(C)C4)cc1	0	-1	1	18	2
NC(=O)c1ccc(N2CCN(S(=O)(=O)c3ccccc3)CC2)c([N+](=O)[O-])c1	0	-40*	12	15	1
COc1ccc(S(=O)(=O)N(C)CC(=O)NCCC2=CCCCC2)cc1OC	-1	8	0	0	-7
COc1ccc(OC)c(-c2cc(C(=O)Nc3ccc(C)c(C)c3)no2)c1	1	-8	5	-8	-2
CCOc1ccccc1N1CCN(Cc2ccc(Br)s2)CC1	0	4	4	-3	-2
O=S(=O)(Nc1ccc(C(F)(F)F)cc1)c1ccc2c(c1)OCCO2	1	-12	24	4	-6
Cn1c2cc(Br)sc2c2cnn(Cc3c(F)cccc3Cl)c(=O)c21	0	-94*	0	14	0
CSc1nnc(C)c(/C=C/Nc2ccc(Cl)cc2)n1	31*	-6	80*	4	-1
CCOC(=O)CSc1nc2sc3c(c2c(=O)n1-c1ccc(OC)cc1)CCN(C)C3	1	-8	5	-3	-3
Nc1nn(-c2ccccc2)c(N)c1N=Nc1ccc2c(c1)OCO2	-1	-45*	0	1	-7
COc1ccc(/C=C(\C#N)C(=O)OCC(=O)NCc2ccccc2)cc1	0	0	0	0	1
Cc1ccc(N=C(NO)c2cnccc2C(F)(F)F)c(C)c1	0	1	1	32*	6
CCSCCOC(=O)C1=C(C)NC(=O)NC1c1ccc2c(c1)OCO2 (stereo unspecified)	0	-9	2	37*	-4
Cn1nnc2cc(C(=O)NC(C)(C)C)ccc21	0	-3	1	2	-4
Cc1ccc(C)n1-c1c(C(=O)NCCCN2CCN(c3ccc(F)cc3)CC2)sc2ncccc12	-1	-56*	1	2	-5
COc1ccc(S(=O)(=O)N2CCOCC2)cc1NC(=O)[C@@H]1CCCN1C(=O)c1cccs1	0	2	0	1	-2
CCOC(=O)/C(N=Nc1c(C)n(C)n(-c2ccccc2)c1=O)=C(/O)c1ccccc1	0	-5	1	-3	-1
Cc1cc2nc(-c3ccc[nH]c3=O)[nH]c2cc1C	0	-65*	1	0	-9
COc1ccc(Cl)cc1NC(=O)C/C(C)=N/NC(=O)C(=O)NCc1ccccc1	-1	2	1	5	-3
CCOc1ccc(Sc2cc(C(=O)NC(C)c3ccccc3)c3ccccc3n2)cc1 (stereo unspecified)	1	-30*	-3	-6	-3
Cc1ccc(OCCn2nnc3sc4c(c3c2=O)CCC(C)C4)cc1 (stereo unspecified)	3	3	3	-2	-1
Cc1ccc(OC(C)C(=O)N(C)Cc2ccccc2)c([N+](=O)[O-])n1 (stereo unspecified)	2	17	1	39*	-15
Fc1ccc(N2CCN(c3nc(CN4CCOCC4)nc4scc(-c5ccccc5)c34)CC2)cc1	0	-46*	4	-8	-2
Cc1ccc(NS(=O)(=O)c2ccc(-n3cccn3)cc2)cc1C	1	-11	6	2	-2
SMILES	TRHR ag	D1 antagonist	D1 agonist	TRHR enhancer	D1 PAM
Cc1cc(C)c(NC(=O)C2CCCN2C)c(C)c1 (stereo unspecified)	1	-35*	2	-6	-10
Cc1cc(NS(=O)(=O)c2ccc(NC(=O)c3c(F)c(F)c(F)c(F)c3F)cc2)nc(C)n1	0	-49*	3	1	-8
COc1ccc(NC(=O)Cn2nnc(C(=O)NCc3ccccc3)c2N)c(OC)c1	-1	1	0	8	-1
CCc1ccc(/C=C/C(=O)c2ccc(S(=O)(=O)N(C)C)cc2)cc1	0	-62*	50*	-1	0
O=C(CCn1cccn1)N1CCCC(N2CCN(c3cccc(C(F)(F)F)c3)CC2)C1 (stereo unspecified)	0	7	2	34*	2
Cc1cc(=O)oc2cc(NC(=O)C(C)N3C(=O)C4CCCCC4C3=O)ccc12 (stereo unspecified)	0	-43*	2	4	-3
Cc1ccc(Nc2c(-c3ccc(N4CCOCC4)cc3)nc3c(C)cccn23)cc1	0	-32*	3	-5	-1
CCCc1cc(-c2[nH]ncc2-c2ccc3c(c2)OCCCO3)c(O)cc1OC	0	-27	37*	-6	-1
O=C1c2ccccc2C(=O)N1Cc1ccccn1	1	-37*	2	2	-6
CC(CNC(=O)CCc1nnc2ccc(N3CCC4(CC3)OCCO4)nn12)c1ccccc1 (stereo unspecified)	0	-5	1	13	-1
C/C=C(\C)C(=O)Nc1cccc(C2=NOC3(C2)C[C@H](C(N)=O)N(C(=O)CC#N)C3)c1 (stereo partly specified)	0	-48*	2	24	-5
O=C(Nc1cccc(-c2ccc(N3CCCCC3)nn2)c1)C(F)(F)F	-1	-33*	12	3	-11
O=C(Nc1ccccc1)c1cccc2c(=O)c3c([nH]c12)CCCC3	0	1	-1	0	-2
CC(C)Cc1ccc(C(C)NC(=O)c2ccc(=O)[nH]c2)cc1 (stereo unspecified)	5	-16	49*	1	1
Cc1nn(-c2ccccc2)c(Cl)c1/C=N/NC(N)=O	-1	-32*	2	-2	2
CCOc1ccc(NS(=O)(=O)c2ccc(C(=O)NCC(c3ccco3)N3CCCC3)cc2)cc1 (stereo unspecified)	4	32	54*	6	.
CCOC(=O)c1c(CSCc2ccccc2)oc2ccc(O)c(CN(C)C)c12	0	1	36*	-9	-3
CC(=O)Oc1ccc2c(c1)Oc1cc(OC(C)=O)ccc1C21OC(=O)c2ccccc21	106*	4	834*	-20	-1
O=C(NCc1ccccc1Cl)c1ccc(NC(=O)N2CCSc3ncccc32)cc1	0	5	1	-2	1
Cc1cccc(-n2cc(-c3ccccc3)nc2SCC(=O)Nc2ccccc2Cl)c1	0	-1	7	-8	-2
Cc1cc(CNC(=O)C2CCC(=O)N(Cc3cccc(C(F)(F)F)c3)C2)no1 (stereo unspecified)	0	5	1	31*	1
CC(=O)N1CCN(S(=O)(=O)c2cccc(C(=O)Nc3cc(C(F)(F)F)ccc3N3CCOCC3)c2)CC1	1	-31*	0	8	-10
Cc1ccccc1OCC(O)CN1CCN(CC(O)COc2ccccc2C)C(C)C1 (stereo unspecified)	0	-40*	7	-9	-12
COc1ccc(-c2noc(CSc3nnc(-c4ccccc4)n3C)n2)cc1	0	-3	6	2	1
